One may read the inhibition as the relative decrease from the control value, in per cent.

These results are taken from PubChem BioAssay AID1626 (SRMLSC, 2009).

Out of some 220,000 compounds screened, about 2,000 (0.91%) were called active. Not shown: some 2% with an inconclusive outcome. A selection follows. Potency and affinity values are given separately. A number with no mark means an inactive call. No stated cut-off is given here; in the data, inconclusive means inhibition above about 80% without an active follow-up result; inactive means below that; test concentration not stated here.

A short description of the test: M. tuberculosis H37Rv growth inhibitors, H37Rv strain (AID 1626).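 Further: bacteria incubated seven days before Alamar blue readout; 0% = bacteria only wells and 100% = bacteria with antibiotic wells.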 The note with it: active compounds read high, concentration not given here.
`O=C(Cc1c[nH]c2ccccc12)NCc1ccc2c(c1)OCO2`: the inhibition was 8.71%.
Consider `CCCOc1ccc2c3c(c(=O)oc2c1OCCC)CCCC3`, for which the inhibition is 30.6%.
As for `CCOc1c(OC)ccc2c3c(c(=O)oc12)CCCC3`, the figure is 12.9%; as for `Cc1cc(CNC(=S)Nc2ccc(Br)cc2Cl)nn1C`, 9.6%.
The figure for `Cc1cccc(-n2c(O)c(C=Nc3ccc(O)cc3)c3ccccc3c2=O)n1` is -0.55%; for `CCOc1ccc(-n2c(O)c(C=Nc3ccc(N4CCOCC4)cc3)c(=O)[nH]c2=O)cc1` it is -4.71%; for `CCOc1ccc(N=Cc2c(O)n(Cc3ccccc3)c(=S)[nH]c2=O)cc1` it is 72.9%.
As for `Cc1ccc(N=Cc2c(O)n(-c3ccc(C)cc3)c(=O)[nH]c2=O)cc1`, the figure is -7.29%.
As to `COc1ccc(N=Cc2c(O)n(-c3cccc(C)n3)c(=O)c3ccccc23)cc1`, the inhibition is 16.8%.
As for `CCOc1ccccc1-n1c(O)c(C=Nc2ccc(N(CC)CC)cc2)c(=O)[nH]c1=O`, the figure is -4.16%.
Turning to `COc1cc(CN=Cc2c(O)n(C(C)(C)C)c(=O)[nH]c2=O)cc(OC)c1`, the inhibition is -1.21%.
Regarding `CCN(CC)c1ccc(N=Cc2c(O)n(-c3ccc(OC)cc3)c(=O)[nH]c2=O)cc1`, the inhibition is -3.8%.
As for `O=C(O)c1ccc(CSc2nc3ccc(N4C(=O)C5C6C=CC(C6)C5C4=O)cc3s2)cc1` (stereo not given), the inhibition is -3.36%.
For the compound `CN=C1SC(CC(=O)Nc2ccccc2F)C(=O)N1C` (stereo not given), the inhibition was -3.74%.
As for `COc1cccc(NC(=S)NNC(=O)c2ccccc2OC(F)F)c1`, the figure is -13.3%; as for `COc1ccc(C)cc1N(C(=O)CNC(=O)c1ccco1)C(C(=O)NC1CCCC1)c1cccnc1` (stereo not given), -8.51%.
`COc1cccc(-c2nn(-c3ccccc3)cc2CN(C)Cc2ccon2)c1`: the inhibition is -3.56%.
For `CN(C)S(=O)(=O)c1ccc2oc(SCC(N)=O)nc2c1`, the inhibition was -16.7%.
As for `CC1=NN(C(=O)COc2ccccc2)C(O)(c2cccnc2)C1` (stereo not given), the figure is -1.6%.
The figure for `COc1ccc(CCN(C)CC(O)c2ccccc2)cc1OC` (stereo not given) is 1.49%; for `CCOc1ccc(-n2c(O)c(C=Nc3ccc(N(CC)CC)cc3)c(=O)[nH]c2=O)cc1` it is -0.69%.
Turning to `CCOc1ccc(-n2c(O)c(C=Nc3ccc(NC(C)=O)cc3)c(=O)[nH]c2=O)cc1`, the inhibition is 4.04%.
The figure for `CC1CCCN(c2nc3c(c(=O)[nH]c(=O)n3C)n2CCSc2ncccn2)C1` (stereo not given) is 2.85%; for `COC(=O)C1C2c3ccccc3OC1(C)N=c1s/c(=C/c3cnn(C)c3)c(=O)n12` (stereo not given) it is 58.3%.
Consider `COC(=O)C1C2c3ccccc3OC1(C)N=c1s/c(=C/c3cn(C)nc3C)c(=O)n12` (stereo not given), for which the inhibition is -3.65%.
